Measured values as given in PubChem BioAssay (Tox21).
Inconclusive results are not listed. Active and inactive are the calls of the source. Unless noted, calls follow the shape of the dose curve; as a rule, active = well fitted curve in the direction sought with a large enough effect in the repeat runs; inconclusive = weak or mixed curves; inactive = no such curve, though single readings can be large; an effect the other way counts as inactive or inconclusive.

How the values were obtained:
[1] = qHTS assay to identify small molecule agonists of the sonic hedgehog signaling (Shh) pathway - cell viability counter screen (AID 1259366); also: nearly all actives have a fitted effect of over 50% in size
Method in brief: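 After a 4hr attachment at 37C, NIH/3T3 cells bearing an integrated Gli1-driven luciferase reporter were dosed with compounds. Treatment lasted 24hr, with the final hour including CellTiter-Fluor for a fluorescence viability measurement.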

[2] = qHTS assay to identify small molecule antagonists of the sonic hedgehog signaling (Shh) pathway - cell viability counter screen (AID 1259367); also: nearly all actives have a fitted effect of over 55% in size
Method in brief: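 Fluorescence read-out (CellTiter-Fluor, 1 hr at 37C) taken after 23 hr compound treatment of 3T3 Gli1-Luc cells stimulated with conditioned medium. Cells were seeded at 2,000 per well and pre-incubated 4 hr.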

[3] = qHTS assay to identify small molecule agonists of the sonic hedgehog signaling (Shh) pathway (AID 1259368; calls by dose curve;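 also: NIH/3T3-derived 3T3Gli1-Luc cells carrying a stable Gli1-driven firefly luciferase reporter; series mostly up to about 92 µM; nearly all actives have a fitted effect of over 15% in size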)
Method in brief: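 Stable NIH/3T3 Gli1-Luc reporter clone; 24 hr cpd exposure after a 4 hr settling period; luminescence endpoint.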

[4] = qHTS assay to identify small molecule antagonists of the sonic hedgehog signaling (Shh) pathway (AID 1259369; calls by dose curve; also: nearly all actives have a fitted effect of over 45% in size; also: potency is read from the fitted curve at half-maximal effect)
Method in brief: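 Gli1 transcriptional reporter (firefly Luc) in NIH/3T3 background, conditioned-medium activated. 24hr exposure, luminescence endpoint.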

[5] = qHTS assay to identify small molecule agonists of the androgen receptor (AR) signaling pathway in the presence of an antagonist - cell viability counter screen (AID 1259379);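 also: MDA-kb2 human breast cancer cells carrying an MMTV luciferase reporter; series mostly up to about 92 µM; nearly all actives have a fitted effect of over 25% in size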
Method in brief: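 Counter screen for cell viability run in parallel with the AR agonist-mode luciferase assay. MDA-kb2 cells were co-treated with nilutamide (3.0uM final) and compounds, then incubated 16 hr at 37C, and CellTiter-Fluor fluorescence was measured.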

[6] = qHTS assay to identify small molecule agonists of the estrogen receptor beta (ER-beta) signaling pathway - cell viability counter screen (AID 1259380); also: nearly all actives have a fitted effect of over 30% in size
Method in brief: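 In this qHTS counter screen, HEK293T cells carrying an ER-beta/UAS beta-lactamase reporter, grown in 2% charcoal-stripped FBS, received compound for 16 hr; ATP-based CellTiter-Glo luminescence was then read after 30 min at room temperature.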

[7] = target: Androgen receptor (Homo sapiens) (UniProt P10275); assay: qHTS assay to identify small molecule agonists of the androgen receptor (AR) signaling pathway in the presence of an antagonist (AID 1259381; calls by dose curve; also: nearly all actives have a fitted effect of over 15% in size)
Method in brief: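 AR antagonist background: nilutamide 3.0uM final. Cell line: MDA-kb2, MMTV-driven luciferase, responsive to both AR and GR. Exposure 16hr, 37C, no CO2; ONE-Glo luminescence.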

[8] = qHTS assay to identify small molecule antagonists of the estrogen receptor beta (ER-beta) signaling pathway - cell viability counter screen (AID 1259382);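 also: HEK293T cells carrying ER-beta-UAS-bla reporter stimulated with estradiol; series mostly up to about 92 µM; nearly all actives have a fitted effect of over 55% in size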
Method in brief: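 HEK293T ER-beta-UAS-bla, 2% charcoal-stripped FBS; compounds + 1nM E2 16 hr 37C; CellTiter-Glo luminescence, 30 min RT.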

[9] = target: Estrogen receptor (Homo sapiens) (UniProt P03372); assay: qHTS assay to identify small molecule agonists of the estrogen receptor alpha (ER-alpha) signaling pathway in the presence of an antagonist (AID 1259383; calls by dose curve; also: top concentration of the series differs between compounds; nearly all actives have a fitted effect of over 15% in size)
Method in brief: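 ER-alpha agonism measured under antagonist challenge: 10.0nM ICI-182,780 (final) plus compound, 15 concentrations, 22hr, VM7Luc4E2 ERE-luciferase cells. Read by luminescence.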

[10] = target: Progesterone receptor (Homo sapiens) (UniProt P06401); assay: qHTS assay to identify small molecule antagonists of the progesterone receptor (PR) signaling pathway (AID 1346795; active = well fitted inhibition curve with a large enough effect in the signal ratio in the repeat runs, not every such curve was filed as active; the % refers to the signal ratio)
Method in brief: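 Inhibition of R5020-induced (1 nM final) beta-lactamase reporter signal in PR-UAS-bla HEK293T cells was scored by FRET fluorescence after overnight (16 hr) compound treatment.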

[11] = qHTS assay to identify small molecule antagonists of the progesterone receptor (PR) signaling pathway - cell viability counter screen (AID 1346798); also: series mostly up to about 92 µM; nearly all actives have a fitted effect of over 50% in size
Method in brief: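 ATP content as viability readout: CellTiter-Glo luminescence, 30 min room temperature, in PR-UAS-bla HEK293T cells after 16 hr compound/R5020 treatment at 37C and 5% CO2.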

[12] = qHTS assay to identify small molecule agonists of the progesterone receptor (PR) signaling pathway - cell viability counter screen (AID 1346799; calls by dose curve; also: nearly all actives have a fitted effect of over 45% in size)
Method in brief: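 Cytotoxicity in PR-bla HEK293T cells: 16 h compound, 37C; CellTiter-Glo added post-FRET read; luminescence after 30 min RT.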

[13] = qHTS assay to identify small molecule antagonists of the TGF-beta/Smad signaling pathway - cell viability counter screen (AID 1346824); also: nearly all actives have a fitted effect of over 50% in size
Method in brief: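 SBE-bla HEK 293T cells, incubated overnight, then compound plus 0.25 ng/mL TGF-beta1 (stock added) for 5 hr at 37 C. Viability was read in the same wells by CellTiter-Glo luminescence after 30 min at room temperature.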

[14] = qHTS assay to identify small molecule agonists of the TGF-beta/Smad signaling pathway - cell viability counter screen (AID 1346829); also: top concentration of the series differs between compounds; nearly all actives have a fitted effect of over 45% in size
Method in brief: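 Compound-treated SBE-bla HEK 293T cells (5 hr, 37 C) were assessed for viability with CellTiter-Glo in parallel with the reporter read.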

[15] = qHTS assay to identify small molecule agonists or antagonists of the thyroid stimulating hormone receptor (TSHR) signaling pathway - wild type cell line counter screen (AID 1259384; calls by dose curve)
Method in brief: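 Wild-type Hek293 cells, 800/well, 18 h at 37C, then compound with Ro20-1724 for 30 min RT. cAMP by HTRF (cAMP-d2/anti-cAMP cryptate), 1 h RT, fluorescence read. 15 concentrations, triplicates.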

[16] = target: Thyrotropin receptor (Homo sapiens) (UniProt P16473); assay: qHTS assay to identify small molecule antagonists of the thyroid stimulating hormone receptor (TSHR) signaling pathway (AID 1259385; calls by dose curve; also: nearly all actives have a fitted effect of over 20% in size)
Method in brief: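 TSHR-HEK293 cells (800/well) plated 18 h, then compounds with Ro20-1724 and TSH at 1.5 ng/mL final, 30 min at room temperature. cAMP quantified by HTRF (cAMP-d2/anti-cAMP-cryptate, 1 h); 15 concentrations in triplicate.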

[17] = qHTS assay to identify small molecule agonists of the estrogen receptor alpha (ER-alpha) signaling pathway in the presence of an antagonist - cell viability counter screen (AID 1259386);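 also: series mostly up to about 92 µM; cells exposed to compounds for 22 h at 37 °C before the viability read; nearly all actives have a fitted effect of over 30% in size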
Method in brief: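 Steps: 5-day stripped-FBS culture; seed and incubate 24hr; add ICI-182,780 (10.0nM final); pin 15-point compound titration; incubate 22hr at 37C; add CellTiter-Fluor at 21hr; read fluorescence.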

[18] = target: Progesterone receptor (Homo sapiens) (UniProt P06401); assay: qHTS assay to identify small molecule agonists of the progesterone receptor (PR) signaling pathway (AID 1346784; calls by dose curve; also: nearly all actives have a fitted effect of over 30% in size; also: potency is read from the fitted curve at half-maximal effect)
Method in brief: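 Using charcoal-stripped serum (2%) to limit endogenous steroids, PR-UAS-bla HEK 293T cells received compounds for 16 hr at 37C after 6 hr plating; beta-lactamase FRET fluorescence was recorded following 2 hr substrate loading at room temperature.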

[19] = target: Estrogen receptor beta (Homo sapiens) (UniProt Q92731); assay: qHTS assay to identify small molecule agonists of the estrogen receptor beta (ER-beta) signaling pathway (AID 1259377; active = well fitted activation curve with a large enough effect in the signal ratio in the repeat runs, not every such curve was filed as active; the % refers to the signal ratio)
Method in brief: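 In HEK293T cells bearing a UAS-beta-lactamase reporter under ER-beta control, DMSO-delivered compounds were incubated for 16 hr at 37C. Activity was detected as fluorescence 2 hours after LiveBLAzer B/G FRET substrate addition.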

Measured: Potency

Progesterone receptor (Homo sapiens), sequence (P06401 whole entry, looked up): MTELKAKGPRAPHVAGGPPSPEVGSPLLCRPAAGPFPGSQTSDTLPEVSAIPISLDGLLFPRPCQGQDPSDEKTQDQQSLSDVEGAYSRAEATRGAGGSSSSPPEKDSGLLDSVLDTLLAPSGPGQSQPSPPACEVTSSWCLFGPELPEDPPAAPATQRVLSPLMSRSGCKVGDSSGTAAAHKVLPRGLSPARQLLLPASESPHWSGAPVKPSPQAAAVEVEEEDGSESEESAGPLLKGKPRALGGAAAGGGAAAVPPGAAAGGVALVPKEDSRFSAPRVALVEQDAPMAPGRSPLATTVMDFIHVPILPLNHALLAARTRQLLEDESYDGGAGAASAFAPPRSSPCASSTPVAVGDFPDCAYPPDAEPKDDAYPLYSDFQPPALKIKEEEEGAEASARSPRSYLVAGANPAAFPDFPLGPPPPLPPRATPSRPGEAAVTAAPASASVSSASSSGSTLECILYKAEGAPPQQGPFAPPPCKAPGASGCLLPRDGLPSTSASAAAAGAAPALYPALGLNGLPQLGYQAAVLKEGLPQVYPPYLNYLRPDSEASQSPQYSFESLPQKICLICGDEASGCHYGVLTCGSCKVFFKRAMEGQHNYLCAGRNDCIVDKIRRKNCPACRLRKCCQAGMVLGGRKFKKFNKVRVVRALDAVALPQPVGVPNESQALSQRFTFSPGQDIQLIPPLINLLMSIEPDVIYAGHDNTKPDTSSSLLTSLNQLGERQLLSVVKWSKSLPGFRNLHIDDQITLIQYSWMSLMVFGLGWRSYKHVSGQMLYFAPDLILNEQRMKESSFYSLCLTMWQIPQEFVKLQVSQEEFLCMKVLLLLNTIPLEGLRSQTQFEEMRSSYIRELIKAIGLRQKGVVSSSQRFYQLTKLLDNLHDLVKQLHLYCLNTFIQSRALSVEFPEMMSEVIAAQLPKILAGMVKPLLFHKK
Estrogen receptor (Homo sapiens), sequence (P03372 whole entry, looked up): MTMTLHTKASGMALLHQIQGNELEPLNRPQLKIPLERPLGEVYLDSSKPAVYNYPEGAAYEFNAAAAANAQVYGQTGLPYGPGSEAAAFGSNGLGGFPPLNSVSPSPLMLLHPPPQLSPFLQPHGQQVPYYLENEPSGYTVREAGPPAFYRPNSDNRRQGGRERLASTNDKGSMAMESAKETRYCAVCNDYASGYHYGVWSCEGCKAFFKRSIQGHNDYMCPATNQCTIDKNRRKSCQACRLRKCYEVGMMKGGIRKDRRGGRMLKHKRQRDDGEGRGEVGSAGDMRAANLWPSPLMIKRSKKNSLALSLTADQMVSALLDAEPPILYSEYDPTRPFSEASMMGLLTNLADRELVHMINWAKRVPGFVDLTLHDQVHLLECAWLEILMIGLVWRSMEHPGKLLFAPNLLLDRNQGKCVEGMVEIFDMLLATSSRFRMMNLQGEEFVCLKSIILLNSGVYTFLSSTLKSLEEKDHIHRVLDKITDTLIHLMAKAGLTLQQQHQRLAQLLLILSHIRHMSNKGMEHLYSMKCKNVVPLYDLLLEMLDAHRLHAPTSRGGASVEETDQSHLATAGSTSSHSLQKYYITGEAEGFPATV
Thyrotropin receptor (Homo sapiens), sequence (P16473 whole entry, looked up): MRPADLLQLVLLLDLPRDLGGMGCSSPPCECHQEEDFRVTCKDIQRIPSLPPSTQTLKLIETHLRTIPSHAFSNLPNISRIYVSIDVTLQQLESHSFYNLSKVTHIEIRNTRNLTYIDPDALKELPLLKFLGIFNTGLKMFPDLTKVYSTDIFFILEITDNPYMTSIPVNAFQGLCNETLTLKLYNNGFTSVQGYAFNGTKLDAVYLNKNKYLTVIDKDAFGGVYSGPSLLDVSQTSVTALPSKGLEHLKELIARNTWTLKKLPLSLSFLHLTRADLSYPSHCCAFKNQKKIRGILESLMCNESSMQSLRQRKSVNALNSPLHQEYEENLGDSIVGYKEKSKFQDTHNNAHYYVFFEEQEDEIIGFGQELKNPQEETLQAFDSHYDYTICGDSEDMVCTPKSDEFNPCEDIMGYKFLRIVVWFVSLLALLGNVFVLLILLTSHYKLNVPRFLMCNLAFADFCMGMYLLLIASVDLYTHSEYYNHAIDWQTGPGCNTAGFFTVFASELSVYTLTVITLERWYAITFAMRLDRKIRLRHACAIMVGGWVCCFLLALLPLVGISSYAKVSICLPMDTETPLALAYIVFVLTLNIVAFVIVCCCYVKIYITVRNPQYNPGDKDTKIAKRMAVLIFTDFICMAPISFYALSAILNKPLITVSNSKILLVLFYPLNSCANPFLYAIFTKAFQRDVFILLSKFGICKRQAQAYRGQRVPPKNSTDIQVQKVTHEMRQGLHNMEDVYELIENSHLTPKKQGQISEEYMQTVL
Androgen receptor (Homo sapiens), sequence (P10275 whole entry, looked up): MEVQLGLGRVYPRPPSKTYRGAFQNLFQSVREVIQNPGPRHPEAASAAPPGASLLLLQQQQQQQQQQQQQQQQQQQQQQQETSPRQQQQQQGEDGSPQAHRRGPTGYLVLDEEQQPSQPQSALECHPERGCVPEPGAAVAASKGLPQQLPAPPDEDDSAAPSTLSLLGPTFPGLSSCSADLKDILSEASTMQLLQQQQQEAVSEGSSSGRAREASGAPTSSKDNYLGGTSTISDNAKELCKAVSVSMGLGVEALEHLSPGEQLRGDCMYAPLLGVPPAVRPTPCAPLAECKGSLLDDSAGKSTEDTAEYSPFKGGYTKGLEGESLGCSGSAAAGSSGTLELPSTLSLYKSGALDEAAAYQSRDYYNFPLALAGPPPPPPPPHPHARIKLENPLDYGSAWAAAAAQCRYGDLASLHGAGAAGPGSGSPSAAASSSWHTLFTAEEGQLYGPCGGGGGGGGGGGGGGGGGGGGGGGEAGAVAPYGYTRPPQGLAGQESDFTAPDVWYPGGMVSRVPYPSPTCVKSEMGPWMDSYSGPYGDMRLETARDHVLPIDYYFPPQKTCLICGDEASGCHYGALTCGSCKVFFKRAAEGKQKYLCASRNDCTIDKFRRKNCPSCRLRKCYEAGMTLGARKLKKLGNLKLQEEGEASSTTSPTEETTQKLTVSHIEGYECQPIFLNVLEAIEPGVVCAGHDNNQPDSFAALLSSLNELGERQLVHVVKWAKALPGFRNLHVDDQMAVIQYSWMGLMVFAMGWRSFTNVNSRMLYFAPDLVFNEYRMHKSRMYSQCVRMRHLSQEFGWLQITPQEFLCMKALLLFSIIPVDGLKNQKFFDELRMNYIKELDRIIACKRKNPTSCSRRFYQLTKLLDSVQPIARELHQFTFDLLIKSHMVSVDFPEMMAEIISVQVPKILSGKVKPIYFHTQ
Estrogen receptor beta (Homo sapiens), sequence (Q92731 whole entry, looked up): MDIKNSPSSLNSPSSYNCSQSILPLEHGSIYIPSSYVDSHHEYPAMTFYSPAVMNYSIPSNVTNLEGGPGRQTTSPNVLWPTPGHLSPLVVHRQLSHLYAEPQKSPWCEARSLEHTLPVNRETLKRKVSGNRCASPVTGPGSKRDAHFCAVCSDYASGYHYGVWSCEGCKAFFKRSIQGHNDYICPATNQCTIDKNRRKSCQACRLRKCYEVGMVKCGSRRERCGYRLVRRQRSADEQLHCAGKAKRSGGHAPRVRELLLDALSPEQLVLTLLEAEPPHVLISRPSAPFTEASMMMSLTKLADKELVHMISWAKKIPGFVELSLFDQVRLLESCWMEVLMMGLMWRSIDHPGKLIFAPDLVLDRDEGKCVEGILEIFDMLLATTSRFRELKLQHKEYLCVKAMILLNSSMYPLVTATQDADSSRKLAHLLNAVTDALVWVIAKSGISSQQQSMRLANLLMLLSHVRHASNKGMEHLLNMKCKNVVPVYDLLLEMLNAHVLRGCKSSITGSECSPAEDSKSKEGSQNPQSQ

OC(CCN1CCCCC1)(c1ccccc1)c1ccccc1
inactive: [1] | [2] | [3] | [4] | [5] | [6] | [7] | [8] | [9] | [10] | [11] | [12] | [13] | [14]

CC(C)COC(=O)CCCCC(=O)OCC(C)C
inactive: [1] | [2] | [3] | [4] | [5] | [6] | [8] | [15] | [16] | [17] | [18] | [10] | [11] | [12] | [13] | [14]

CCN(CC)C(=O)C1CN2CCc3cc(OC)c(OC)cc3C2CC1OC(C)=O (stereo not drawn)
inactive: [1] | [2] | [3] | [4] | [5] | [6] | [7] | [8] | [9] | [15] | [16] | [17] | [18] | [10] | [11] | [12] | [13] | [14]

CCCCC(C)C(=O)O (stereo not drawn)
inactive: [1] | [2] | [3] | [4] | [5] | [6] | [8] | [15] | [16] | [17] | [18] | [10] | [11] | [12] | [13] | [14]

C[C@@H]1C[C@H]2[C@@H]3C[C@H](F)C4=CC(=O)C=C[C@]4(C)[C@@]3(F)[C@@H](O)C[C@]2(C)[C@@]1(O)C(=O)CO
inactive: [1] | [2] | [3] | [19] | [5] | [8] | [15] | [16] | [17] | [11] | [12] | [13] | [14]
active: [4] 0.668 µM | [18] 5.96 µM

CNCc1ccccc1
inactive: [1] | [2] | [3] | [4] | [5] | [6] | [8] | [17] | [18] | [10] | [12] | [13] | [14]

O=C(O)c1c(Cl)ccc(Cl)c1Cl
inactive: [1] | [2] | [3] | [4] | [5] | [6] | [8] | [9] | [15] | [16] | [18] | [10] | [11] | [12] | [13] | [14]
